The nature of assay [1]: A CellTox Green Cytotoxicity Assay to monitor cytotoxicity in HepG2 cells - 16 hour (AID 1224876). Note: nearly all actives have a fitted effect of over 45% in size. Note: potency is the fitted concentration of half-maximal effect. The method in brief:
(§1)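 Using 1536-well format, dye-containing HepG2 suspension was seeded, allowed 5 h at 37 C/5% CO2, dosed by pintool with compounds, positive and negative controls, and imaged for fluorescence across 40 h.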

The nature of assay [2]: qHTS RealTime-Glo MT Cell Viability Assay in HepG2 cells - 32 hour (AID 1224877). Note: nearly all actives have a fitted effect of over 55% in size. The essentials:
(§2)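 HepG2 cells were seeded at 600 cells/well together with NanoLuc luciferase and a cell-permeant prosubstrate, preincubated 5 h at 37 C/5% CO2, then pin-dosed with compounds in DMSO. Nonlytic luminescence from viable cells was read at each time point.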

A short description of assay [3]: A CellTox Green Cytotoxicity Assay to monitor cytotoxicity in HepG2 cells - 24 hour (AID 1224878). Note: nearly all actives have a fitted effect of over 45% in size. Note: potency is the fitted concentration of half-maximal effect. The method in brief:
as §1

A short description of assay [4]: A CellTox Green Cytotoxicity Assay to monitor cytotoxicity in HepG2 cells - 40 hour (AID 1224879). Note: nearly all actives have a fitted effect of over 40% in size. Note: potency is the fitted concentration of half-maximal effect. The method in brief: as §1
Assay [5] is described as follows: qHTS RealTime-Glo MT Cell Viability Assay in HEK293 cells - 0 hour (AID 1224880). Note: top concentration of the series differs between compounds; nearly all actives have a fitted effect of over 45% in size. The essentials:
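Viable HEK293 cells reduce a cell-permeant prosubstrate; the product diffuses out and is consumed by NanoLuc in the medium to give light. Compounds went in after a 5 h incubation and plates were read over the treatment course.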
A general note: qHTS replaces the single test concentration by a dilution series.

Assay [6] can be described thus: A CellTox Green Cytotoxicity Assay to monitor cytotoxicity in HEK293 cells - 32 hour (AID 1224881). Note: nearly all actives have a fitted effect of over 40% in size. The essentials: (§3)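 Fluorescence intensity, read at 0, 8, 16, 24, 32 and 40 h of compound treatment, reflected dye binding to DNA of dead HEK293 cells; compounds (23 nL, DMSO) were added 5 h after plating cells with reagent.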
A short description of assay [7]: A CellTox Green Cytotoxicity Assay to monitor cytotoxicity in HepG2 cells - 0 hour (AID 1224882). Note: nearly all actives have a fitted effect of over 35% in size. The essentials: as §1
A short description of assay [8]: A CellTox Green Cytotoxicity Assay to monitor cytotoxicity in HepG2 cells - 32 hour (AID 1224883). Note: nearly all actives have a fitted effect of over 50% in size. Note: potency is the fitted concentration of half-maximal effect. The method in brief: as §1
A short description of assay [9]: A CellTox Green Cytotoxicity Assay to monitor cytotoxicity in HEK293 cells - 8 hour (AID 1224884). Note: nearly all actives have a fitted effect of over 35% in size. The essentials:
as §3

The nature of assay [10]: qHTS RealTime-Glo MT Cell Viability Assay in HepG2 cells - 16 hour (AID 1224885). Note: nearly all actives have a fitted effect of over 50% in size. The method in brief:
as §2

“And” between values parts separate entries of the source, which are not always exact repeats. Identical values can stand only once. Inconclusive results are not listed. Where a structure was tested more than once in an assay, its records may differ in their call. The source made the active and inactive calls. Calls come from the whole dose curve; as a rule, active = well fitted curve in the direction sought with a large enough effect in the repeat runs; inconclusive = weak or mixed curves; inactive = no such curve, though single readings can be large; an effect the other way counts as inactive or inconclusive.

`CCCCC(CC)COC(=O)CCCCC(=O)OCC(CC)CCCC` (stereo not drawn): the Potency result in [1], in [3], in [5] and in [6] was “inactive” each time. Further, the compound was classed as inactive in [2], in assay [7], in [9] and in [10]. Moreover, the Potency entry in assay [4] was “inactive and 2.45 µM (active)”; in assay [8], “inactive and 2.45 µM (active)”.

As to `Cc1ccc2oc(=O)ccc2c1`, the Potency entry in assay [1], in assay [3], in [4], in [5], in assay [6] and in [8] was “inactive” throughout. The compound was called inactive in assay [2], in assay [7], in assay [9] and in [10].

With `O=C(O)c1cc(C(=O)O)cc(S(=O)(=O)O)c1`, the Potency result in assay [1], in assay [3], in assay [4], in assay [5], in assay [6] and in assay [8] was “inactive” throughout. Further, the compound was classed as inactive in [2], in assay [7], in [9] and in assay [10].

As for `c1c[nH]cn1`, the Potency entry in assay [1], in [3], in assay [4], in assay [5], in assay [6] and in [8] was “inactive” throughout. Moreover, the call in [2], in assay [7], in assay [9] and in assay [10] was inactive.

With `O=c1[nH]c(=O)n([C@H]2C[C@H](O)[C@@H](CO)O2)cc1Br`, the Potency result in [1], in assay [3], in assay [4], in assay [5], in assay [6] and in [8] was “inactive” in each case. Also, the result in assay [2], in [7], in [9] and in assay [10] was inactive.

With `CC(=O)Nc1cccc(O)c1`, the Potency entry in [1], in assay [3], in assay [5], in [6] and in assay [8] was “inactive” in each case. Moreover, the compound was called inactive in [2], in assay [7], in assay [9] and in assay [10].

Regarding `C[C@H]1C[C@H]2[C@@H]3CCC4=CC(=O)C=C[C@]4(C)[C@@]3(F)[C@@H](O)C[C@]2(C)[C@@]1(O)C(=O)CO`, the Potency result in assay [1], in assay [3], in assay [5], in assay [6] and in assay [8] was “inactive” each time. For the same compound, the result in [2], in [7], in [9] and in [10] was inactive.

As to `CC(=O)Nc1ccccc1`, the Potency entry in [1], in assay [3], in [5], in [6] and in [8] was “inactive” each time. For the same compound, the result in [2], in [7], in [9] and in [10] was inactive.

Turning to `O=C(O)CCCC[C@@H]1SC[C@@H]2NC(=O)N[C@@H]21`, the Potency result in [1], in assay [3], in assay [5], in [6] and in [8] was “inactive” throughout. In addition, the result in assay [2], in assay [7], in [9] and in assay [10] was inactive.

For the compound `CCCCC(CC)CO` (stereo not drawn), the Potency entry in assay [1], in assay [3], in assay [5], in [6] and in assay [8] was “inactive” throughout. Moreover, the result in assay [2], in assay [7] and in [9] was inactive.

`Cc1ccc(S(N)(=O)=O)cc1`: the Potency result in assay [1], in assay [3], in [5], in [6] and in assay [8] was “inactive” in each case. For the same compound, the compound was classed as inactive in assay [2], in [7] and in [9].

For the compound `Nc1ccccc1[N+](=O)[O-]`, the Potency entry in [1], in assay [3], in assay [5], in assay [6] and in assay [8] was “inactive” in each case. Further, the outcome in [2], in [7] and in [9] was inactive.

On to `CCCCCC(N)=O`, for which the Potency entry in assay [1], in [3], in assay [5], in assay [6] and in [8] was “inactive” each time. Moreover, the compound was classed as inactive in assay [2], in [7], in [9] and in [10].

Regarding `CCCCCCCC(=O)OC`, the Potency result in assay [1], in [3], in assay [5], in assay [6] and in assay [8] was “inactive” in each case. Further, the compound was classed as inactive in [2], in assay [7], in assay [9] and in assay [10].

In the case of `c1ccc2scnc2c1`, the Potency entry in assay [1], in assay [3], in assay [5], in assay [6] and in assay [8] was “inactive” throughout. In addition, the compound was classed as inactive in assay [2], in [7] and in assay [9].

As to `CC1CCC(C(C)C)C(O)C1` (stereo not drawn), the Potency entry in assay [1], in assay [3], in assay [5], in assay [6] and in assay [8] was “inactive” throughout. Besides, the result in [2], in assay [7], in assay [9] and in [10] was inactive.

In the case of `CCC(O)OC(O)CC` (stereo not drawn), the Potency entry in [1], in assay [3], in assay [5], in [6] and in assay [8] was “inactive” each time. The compound was called inactive in assay [2], in assay [7], in [9] and in assay [10].

With `O=C(O)CCCCCCCCCCC(=O)O`, the Potency entry in assay [1], in assay [3], in [5], in assay [6] and in assay [8] was “inactive” throughout. For the same compound, the compound was classed as inactive in assay [2], in assay [7], in [9] and in [10].

On to `CC1=CCC2CC1C2(C)C` (stereo not drawn), for which the Potency result in [1], in assay [3], in assay [5], in [6] and in assay [8] was “inactive” in each case. Moreover, the compound was called inactive in assay [2], in [7], in assay [9] and in [10].

Turning to `Cc1cc(C)c(C)cc1C`, the Potency result in assay [1], in assay [3], in assay [5], in assay [6] and in [8] was “inactive” each time. For the same compound, the compound was called inactive in [2], in assay [7] and in assay [9].

As to `C=CCOC(=O)c1ccccc1C(=O)OCC=C`, the Potency entry in [1], in assay [3], in [5], in [6] and in assay [8] was “inactive” in each case. Also, the call in assay [2], in assay [7], in [9] and in assay [10] was inactive.

Turning to `COc1ccc(Nc2ccccc2)c(C)c1`, the Potency entry in assay [1], in [3], in assay [5], in [6] and in [8] was “inactive” throughout. Moreover, the outcome in assay [2], in assay [7], in [9] and in [10] was inactive.

Consider `O=C(O)c1ccc2c(c1)C(=O)OC2=O`, for which the Potency entry in assay [1], in assay [3], in assay [5], in assay [6] and in assay [8] was “inactive” throughout. Moreover, the result in [2], in [7] and in assay [9] was inactive.

Take `COc1ccc(NC(C)=O)cc1N`: the Potency result in [1] is “inactive and 21.9 µM (active)”; in assay [3] it was “inactive and 49 µM (active)”; in assay [8] it was “inactive and 43.6 µM (active)”. In addition, the call in [2], in [7], in assay [9] and in assay [10] was inactive. For the same compound, the Potency result in assay [5] and in assay [6] was “inactive” throughout.

`COc1ccc2cc([C@H](C)C(=O)O)ccc2c1`: the Potency entry in assay [1], in assay [3], in [5], in [6] and in assay [8] was “inactive” in each case. The compound was classed as inactive in assay [2], in assay [7], in [9] and in assay [10].

`CC(=O)OCC(=O)[C@@]12N=C(C)O[C@@H]1C[C@H]1[C@@H]3CCC4=CC(=O)C=C[C@]4(C)[C@H]3[C@@H](O)C[C@@]12C`: the Potency entry in assay [1], in assay [3], in assay [5], in assay [6] and in [8] was “inactive” each time. Further, the call in [2], in assay [7], in assay [9] and in assay [10] was inactive.

The values are drawn from PubChem BioAssay (Tox21).
